Assay results: PubChem BioAssay (NCI)
The panel holds about 83,000 compounds, 20% with a hit somewhere; the sample as a whole holds those more often.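 96-well plates, one dose, 48 hours. Percent growth reported; active if below 10.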 A number with no mark means an inactive call. The source made the active and inactive calls.

test system: COLO 205 colon; experiment: NCI-60 one-dose screen, 48 h (100 = growth as untreated, 0 = no growth, -100 = all killed); settings: 10 µM
Protocol: Cells are grown in 96 well plates and exposed to the test compound for 48 hours. Compounds are tested at a single concentration, which is 10^-5 M for most compounds. The reported endpoint is percent growth (GI% or GIPRCNT), where numbers from 0 - 100% represent growth inhibition, and numbers from -100% - 0 represent cell death. For example, a value of 40 represents 60% growth inhibition. A value of 0 means no net growth occurred over the course of the experiment. A value of -40 indicates 40% of cells at the beginning of the experiment died by the end of the experiment. A value of -100 means all cells are dead at the end of the experiment.
NCI-60 Human Tumor Cell Lines Screen was performed using the standard one-dose NCI protocol, which is described in more detail at https://dtp.cancer.gov/discovery_development/nci-60/default.htm.
Compounds with GIPRCNT values below 10 were considered active. Activity score was based on GIPRCNT using the following formula: […]
Score is 0 for GIPRCNT values of 100 or above, 50 for GIPRCNT values of 0, and 100 for GIPRCNT values of -100.

Row | SMILES | growth
1 | CC(=O)n1nc(C(=O)OC(C)(C)C)c2cc(F)c(F)cc21 | 103%
2 | Cc1cccc2c(Nc3ccc(NS(C)(=O)=O)cc3)c3ccc([N+](=O)[O-])cc3nc12 | 34.9%
3 | CCN(CCCNC(=O)Cc1cc(=O)oc2cc(N(C)C)ccc12)CCNc1ccnc2cc(Cl)ccc12 | 68.1%
4 | COc1ccc(-c2oncc2-c2cc(OC)c3c(c2)OCO3)cc1 | 15%
5 | CCOC(=O)CSC(=S)SCC(=O)OCC | 127%
6 | CCC1(C)OC(=O)NC1=O (stereo not given) | 103%
7 | COc1cc(C2C=C(c3ccc(Cl)c(Cl)c3)N=C3SC(C)=CN32)cc(OC)c1OC (stereo not given) | 81.3%
8 | COc1ccc(Cn2cc3c(c2-c2cc(OC)c(OC)c(OC)c2)CCc2cnoc2-3)cc1N | -29.1% (active)
9 | O=C(/C=C/c1ccc(Cl)cc1)c1ccc(Br)cc1 | 110%
10 | CCN(CC)c1ccc(/C=C/C2=[N+](C)c3ccccc3C2(C)C)c(C)c1 | -58.4% (active)
11 | COC(=O)[C@]12CC[C@@H](C)[C@H](C)[C@@H]1C1=CC[C@@H]3[C@@]4(C)C/C(=N\O)[C@H](O)[C@@]5(C)COC(=C45)C[C@@]3(C)[C@]1(C)CC2 | -91.9% (active)
12 | CCc1ccc(-c2nnc(COc3ccc(-c4nc5ccc(C)cc5[nH]4)cc3OC)o2)cc1 | 84.7%
13 | CCCc1ccnc(NS(=O)(=O)c2ccc(N)cc2)n1 | 37.8%
14 | O=C1/C(=C/c2ccc(O)cc2O)N=C2SCCCN12 | 106%
15 | CCOC(=S)Sc1ccc([N+](=O)[O-])cc1[N+](=O)[O-] | -13.1% (active)
16 | CNC(=O)c1cc(Oc2ccc(NC(=O)Nc3ccc(Cl)c(OC4CCCCC4)c3)c(F)c2)ccn1 | 33.2%
17 | O=S(=O)(NC1c2ccccc2Oc2ccccc21)c1ccccc1 | 95.6%
18 | Fc1ccc2[nH]c3c(NCCCN4CCOCC4)ncnc3c2c1 | 53.4%
19 | CCCCCCCCCCCCCCCCCBr | 106%
20 | CCCCc1ccc(NC(=O)N(CCCl)N=O)cc1 | 101%

Row | SMILES | growth
21 | C/C(=N/NC(=O)c1sc(=S)n(C)c1N)c1cc2cc(Cl)ccc2o1 | 104%
22 | O=NN(CC(=O)N/N=C/C=C\c1ccccc1)CC(=O)N/N=C/C=C/c1ccccc1 | 109%
23 | O=C/C=C/c1ccc([N+](=O)[O-])cc1Cl | 108%
24 | CCN(CC)CCOC(=O)c1ccc(NC(=O)Nc2cccc(Cl)c2)cc1 | 105%
25 | COc1ccc(-c2nnc(N3CCN(C(=O)CN4CCN(c5ccc(Cl)cc5)CC4)CC3)nc2-c2ccc(OC)cc2)cc1 | 59.2%
26 | COc1c(-c2c3sc(=O)[nH]c3nc3c2c(=O)[nH]n3C(C)C)cc2c(c1OC)OCO2 | 117%
27 | COc1cccc(-c2nnc(COc3ccc(-c4nc5ccccc5[nH]4)cc3OC)o2)c1 | 85.4%
28 | COc1cc(Cn2c(-c3ccccc3)cc3c2-c2oncc2CC3)cc(OC)c1 | -29.6% (active)
29 | CC(=O)[C@H]1CC[C@H]2[C@@H]3CC[C@@H]4CC=C(C=O)C[C@]4(C)[C@H]3CC[C@]12C | 105%
30 | Nc1ccn([C@@H]2O[C@H](COP(=O)(O)O[C@@H]3C[C@H](n4cc(F)c(=O)[nH]c4=O)O[C@@H]3COP(=O)(O)O[C@@H]3C[C@H](n4cc(F)c(=O)[nH]c4=O)O[C@@H]3COP(=O)(O)O[C@@H]3C[C@H](n4cc(F)c(=O)[nH]c4=O)O[C@@H]3COP(=O)(O)O[C@@H]3C[C@H](n4cc(F)c(=O)[nH]c4=O)O[C@@H]3COP(=O)(O)O[C@@H]3C[C@H](n4cc(F)c(=O)[nH]c4=O)O[C@@H]3COP(=O)(O)O[C@@H]3C[C@H](n4cc(F)c(=O)[nH]c4=O)O[C@@H]3COP(=O)(O)O[C@@H]3C[C@H](n4cc(F)c(=O)[nH]c4=O)O[C@@H]3COP(=O)(O)O[C@@H]3C[C@H](n4cc(F)c(=O)[nH]c4=O)O[C@@H]3COP(=O)(O)O[C@@H]3C[C@H](n4cc(F)c(=O)[nH]c4=O)O[C@@H]3COP(=O)(O)O[C@@H]3C[C@H](n4cc(F)c(=O)[nH]c4=O)O[C@@H]3COP(=O)(O)OCCOCCOCCOCCOCCOCCO)[C@H](O)C2O)c(=O)n1 (stereo not given in full) | 36.9%
31 | CCOC(=O)c1ccc(NC(=O)Nc2nncs2)cc1 | -25.9% (active)
32 | COc1cc2ccnc(C=O)c2cc1OC | 92.9%
33 | O=c1[nH]c(=O)n(C2C[C@@H](O)[C@@H](CO)O2)cc1F (stereo not given in full) | 36.7%
34 | COc1ccc(NC(=O)CCn2cnc3c(cc(-c4ccccc4)n3-c3ccccc3)c2=O)cc1 | 114%
35 | O=C(NCCc1nccs1)c1cnc2c(S)cccc2c1 | -52.4% (active)
36 | NS(=O)(=O)c1ccc(N2N=C(c3ccc(-c4ccccc4)cc3)CC2c2ccc(Cl)cc2)cc1 (stereo not given) | 103%
37 | NC(=O)c1ccc(Br)o1 | 103%
38 | O=C1/C(=C/c2ccc(O)cc2)CSc2ccc(Cl)cc21 | 108%
39 | COc1cccc(C2(C)Nc3ccccc3-c3nc4ccccc4n32)c1 (stereo not given) | 109%
40 | Fc1ccc(Nc2ccnc(N3CCN(c4ccnc5cc(Cl)ccc45)CC3)n2)cc1 | 34.7%
